# ± gives the standard deviation of the averaged measurements.
# Tested on: HCI01 (cells of a triple-negative basal-like breast cancer xenograft)
# Test: cell viability (% of vehicle); higher = less cytotoxic
# Details: 10 µM; 72 h
# 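Also: PDX cells carrying CMV promoter-driven luciferase, viability read as total photon flux per second by IVIS imaging following D-luciferin, vehicle control 0.1% DMSO.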
row,SMILES,cell viability
1,Cc1ccc(-n2[nH]c(C)c(NN=C3C=CC=C(c4cccc(C(=O)O)c4)C3=O)c2=O)cc1C.NCCO.NCCO [Eltrombopag Olamine],82.7 ± 71
2,CCN1CCN(c2cc3c(cc2F)c(=O)c(C(=O)O)cn3C2CC2)CC1 [Enrofloxacin],105 ± 14
3,C[N+]1(C)C2CCC1CC(OC(=O)C(O)c1ccccc1)C2.[Br-] (centres undefined) [Homatropine Methylbromide],96.2 ± 1.2
4,COc1ccc(C2CNC(=O)C2)cc1OC1CCCC1 (stereo not drawn) [S- (+)-Rolipram],144 ± 9
5,CO[C@H]1/C=C/O[C@@]2(C)Oc3c(C)c(O)c4c(O)c(c5c(nc6cc(C)ccn65)c4c3C2=O)NC(=O)/C(C)=C\C=C\[C@H](C)[C@H](O)[C@@H](C)[C@H](O)[C@@H](C)[C@H](OC(C)=O)[C@@H]1C [Rifaximin (Xifaxan)],121 ± 13
6,CS(=O)(=O)N1CCN(Cc2cc3nc(-c4cccc5[nH]ncc45)nc(N4CCOCC4)c3s2)CC1,190 ± 66
7,O=C(O)C1=COC(OC2OC(CO)C(O)C(O)C2O)C2C(CO)=CCC12 (centres undefined) [Geniposidic acid],99.5 ± 9.7
8,CCC(CC)C(NC(C)=O)C1C(N=C(N)N)CC(C(=O)O)C1O (centres undefined) [Peramivir],112 ± 9.2
9,CC(C)NCC(O)c1ccc(NS(C)(=O)=O)cc1.Cl (centres undefined) [Sotalol hydrochloride],102 ± 11
10,Cc1cc(NS(=O)(=O)c2ccc(N)cc2)no1 [Sulfamethoxazole],115 ± 29
11,CC(C)(O)c1ccccc1CCC(SCC1(CC(=O)[O-])CC1)c1cccc(C=Cc2ccc3ccc(Cl)cc3n2)c1.[Na+] (centres undefined) [Montelukast Sodium],41.5 ± 20
12,CCC(C)C(=O)OC1CC(C)C=C2C=CC(C)C(CCC3CC(O)CC(=O)O3)C21 (centres undefined) [Lovastatin],119 ± 27
13,Nc1nc(Cl)nc2c1ncn2C1OC(CO)C(O)C1F (centres undefined) [Clofarabine],162.3 ± 0.47
14,CC(=O)[N-]S(=O)(=O)c1ccc(N)cc1.[Na+] [Sulfacetamide Sodium],98.2 ± 1.3
15,Cc1cccc(C)c1NC(=O)C1CCCCN1C.Cl (centres undefined) [Mepivacaine HCl],87.6 ± 1.4
16,Cc1onc(-c2ccccc2Cl)c1C(=O)NC1C(=O)N2C1SC(C)(C)C2C(=O)[O-].O.[Na+] (centres undefined) [Cloxacillin Sodium],141 ± 32
17,CN1CCC(=C2c3ccccc3C=Cc3ccccc32)CC1.Cl [Cyproheptadine hydrochloride],91 ± 16
18,NCCCCC(NC(CCc1ccccc1)C(=O)O)C(=O)N1CCCC1C(=O)O.O.O (centres undefined) [Lisinopril dihydrate],98.2 ± 20
19,NC(=O)C1CCCc2c1[nH]c1ccc(Cl)cc21 (centres undefined),145 ± 13
20,CC(=O)O[C@@]12CO[C@@H]1C[C@H](O)[C@@]1(C)C(=O)[C@H](O)C3=C(C)[C@@H](OC(=O)[C@H](O)[C@@H](NC(=O)OC(C)(C)C)c4ccccc4)C[C@@](O)([C@@H](OC(=O)c4ccccc4)[C@H]21)C3(C)C [Docetaxel],154 ± 26
21,COc1c(C)c2c(c(O)c1CC=C(C)CCC(=O)O)C(=O)OC2 [Mycophenolic acid],99.5 ± 27
22,"CC(=O)N1CCN(c2ccc(OCC3COC(Cn4ccnc4)(c4ccc(Cl)cc4Cl)O3)cc2)CC1 (single isomer, unassigned; (+)) [(+)-Ketoconazole]",151 ± 55
23,CC1COc2c(N3CCN(C)CC3)c(F)cc3c(=O)c(C(=O)O)cn1c23 (centres undefined) [Ofloxacin],123 ± 23
24,NC(N)=NS(=O)(=O)c1ccc(N)cc1 [Sulfaguanidine],99.8 ± 16
25,Cc1cc(C2CCCCC2)n(O)c(=O)c1 [Ciclopirox],93 ± 59
26,Cl.NC12CC3CC(CC(C3)C1)C2 [Amantadine HCl],136 ± 17
27,CCOc1nc2cccc(C(=O)OCc3oc(=O)oc3C)c2n1Cc1ccc(-c2ccccc2-c2nc(=O)o[nH]2)cc1 [Azilsartan Medoxomil],100 ± 6.8
28,NNC(=O)c1ccncc1.Nc1ccc(C(=O)O)c(O)c1 [Pasiniazid],94.9 ± 11
29,CCOc1cc(N)c(Cl)cc1C(=O)NCC1CN(Cc2ccc(F)cc2)CCO1.O=C(O)CC(O)(CC(=O)O)C(=O)O (centres undefined) [Mosapride Citrate],138 ± 14
